# Assay outcomes from PubChem BioAssay.
# Many of the other results were omitted from the sample, so hits are more common in it than they were.
# Ub-GFP proteasome = inhibits proteasome, raising ubiquitin-GFP reporter fluorescence | Ubiquitin-GFP reporter cells, proteasome inhibition, GFP fluorescence; response scale: untreated = 0%, 10 µM MG-132 = 100% | Potency, µM (doses to about 45.9 µM), inactives show at the top dose activation (GFP accumulation), usual class: activators | 67,000 tested, under 10 active | AID 526; active means well fitted activation curve with a large enough effect, not every such curve was filed as active; inconclusive means small, poorly fitted or top-dose-only effect, or another doubt; inactive means no such curve, though single readings can be large or run the other way; further: potency means the concentration at half of the fitted maximal effect
#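 GFP accumulation read-out: laser plate cytometry counting ubiquitin(G76V)-GFP-expressing U2OS cells after 4 hr compound exposure at 37 °C. Titrations spanned 46 uM to 2.9 nM; 0% = basal, 100% = 10 uM MG-132; concentration-response curves fitted.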
# HBB splicing = modulators of hemoglobin beta chain splicing; HBB splicing reporter cell assay, activation; EGFP reporter with mutant IVS2-654 intron; response scale: normalised to 500 nM splice-correcting PNA; Potency, µM (series often up to 46.1 µM), for inactives: at the highest dose activation, most hits filed as activators; 65,000 compounds, 0.06% hits; further: potency means the concentration at half of the fitted maximal effect; 0% is about no effect
#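 HeLa cells stably expressing EGFP interrupted by mutant beta-globin intron 2 (IVS2-654), 500/well in 2% FCS. Treated with compound for 2 days at 37C. Splicing correction scored as total well GFP intensity (488 nm excitation, 500-520 nm emission); 500 nM antisense PNA served as control.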
# Peg3 imprint = genomic imprint erasure induction; AID 1948; 110,000 compounds, 0.02% hits; mouse ES Peg3-LacZ reporter, beta-gal luminescence, 40 h; Potency, µM (highest dose often 60.7 µM), for inactives: at the highest dose activity change, positive = activation, actives largely listed as activators; further: potency means the concentration at half of the fitted maximal effect
#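 Imprint erasure is scored as LacZ activity from the silenced maternal Peg3 allele in feeder-free female ES cells cultured 40 h with LIF. Luminescence is normalized to in-plate negative controls and fitted to the Hill equation.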
# Epigenetic mod = epigenetic GFP locus derepression in mouse cells; Potency, µM (titrated, usually from 46.1 µM), inactives show at the top dose GFP derepression (activation); mouse C127i GFP locus derepression, cytometry, 30 h; 68,000 compounds, 0.09% hits; AID 597; further: % of control where 0% means no effect
#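 Locus derepression in mouse mammary C127i cells whose integrated CMV-GFP reporter is normally silent; GFP expression after 30 h compound treatment was quantified by counting fluorescent cells.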
# ERK AVP inh = blocks ERK signaling stimulated by vasopressin | 72,000 compounds, 0.99% hits | Potency, µM (series often up to 57.5 µM), for the others: at the top dose activity, negative = inhibition, hits mostly inhibitors | HEK293-V1b, vasopressin-stimulated pERK AlphaScreen | AID 995; further: potency means the concentration at half of the fitted maximal effect; on the % scale 0 is the no-effect control and ±100 the full control effect; nearly all actives have a fitted effect of over 55% in size
#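 qHTS, compounds titrated on V1b-expressing HEK293 cells. Preincubation 30 min at 37C, vasopressin 25 nM for 5 min, lysis 10 min, bead incubation 5 hr at room temperature.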
# An asterisk follows results filed as active; ? = inconclusive; / = no result shown; ! = not confirmed by another sample; [ ] = another dose, or the depositor's remark. Unless noted, the call rests on the fitted dose curve; in most records, active means well fitted curve in the direction sought with a large enough effect; inconclusive means small, poorly fitted or top-dose-only effect, or another doubt; inactive means no such curve, though single readings can be large; an effect the other way counts as inactive or inconclusive.
SMILES,Ub-GFP proteasome,HBB splicing,Peg3 imprint,Epigenetic mod,ERK AVP inh
Cc1c2ccncc2c(C)c2c1[nH]c1ccccc12,-5%[20.5 µM],13µM*,-31%,13µM*!,13%
Cc1cc2c(C(C)C)c(O)c(O)c(C=O)c2c(O)c1-c1c(C)cc2c(C(C)C)c(O)c(O)c(C=O)c2c1O,10%,-1%[20.6 µM],-22%,0%,25µM*!
CC(C)(C)OC(=O)c1c(N)n(Cc2ccco2)c2nc3ccccc3nc12,/,/,/,2%[20.6 µM],/
CCCCn1c(N)c(C(=O)NCCN2CCOCC2)c2nc3ccccc3nc21,1%,-3%[57.5 µM],-12%,-5%,-15%
Nc1ccccc1O.O.O=C(O)[C@H]1[O][Sb][O][C@H]1C(=O)O,4%[9.17 µM],-1%[9.22 µM],0.32µM*,?,20%[11.5 µM]
Cc1ccc(-n2c(O)c(C=Nc3ccccc3N)c(=O)[nH]c2=O)cc1C,-4%,-2%[57.5 µM],-18%,2%,0%
CC12CCC(=O)C=C1CCC1C2CCC2(C)C(O)CCC12 (stereo not drawn),15%,-1%[9.22 µM],-11%,0%,-25%
O=c1c2ccccc2nc(CSc2ncnc3nc[nH]c23)n1-c1ccccc1,1%,1%,5%,-1%,14%
COC(=O)Nc1cccc(OC(=O)Nc2cccc(C)c2)c1,/,0%,9%,/,32µM*
Cc1cccc(-n2c(/C=C/c3ccccc3O)nc3ccccc3c2=O)c1,/,/,-7%[10.9 µM],/,/
C/C(O)=C(\C#N)C(=O)Nc1cc(Br)ccc1Br,/,/,-16%,/,/
CN(C)C(=O)Nc1cccc(OC(=O)N(C)C)c1,4%,0%,-9%,3%,1%
CN(c1ccccc1)S(=O)(=O)c1cccc(C(=O)N2CCN(c3ccccn3)CC2)c1,-1%,0%[57.5 µM],-13%,2%,25µM*
O=C1C=C2C(=CCOC2O)O1 (stereo not drawn),/,/,-39%,/,32µM*
BrC(Br)Br,/,0%,-5%,/,0%
CC(=NCCN1CCOCC1)c1c(O)n(C2CCCCC2)c(=O)[nH]c1=O,14%,1%[1.84 µM],1%,0%,12%
N#CC(C#N)=Cc1ccc(O)c(O)c1,7%,1%,-31%,-2%,?
O=C1C=CC(=O)c2c1ccc1c2ccc2ccccc21,7%[20.5 µM],1%[20.6 µM],-38%[16.8 µM],-1%[20.6 µM],13µM*
Nc1ccccc1C(=O)O,/,1%,1%,/,12%
Nc1c(C(=O)NCCN2CCOCC2)c2nc3ccccc3nc2n1Cc1ccco1,/,1%[0.369 µM],6%,-2%,16µM*
C[C@@H]1CC[C@@]2(OC1)O[C@H]1[C@@H](O)[C@H]3[C@@H]4CC[C@H]5C[C@@H](O[C@@H]6O[C@H](CO)[C@H](O[C@@H]7O[C@H](CO)[C@@H](O)[C@H](O[C@@H]8OC[C@@H](O)[C@H](O)[C@H]8O)[C@H]7O[C@@H]7O[C@H](CO)[C@@H](O)[C@H](O[C@@H]8O[C@H](CO)[C@@H](O)[C@H](O)[C@H]8O)[C@H]7O)[C@H](O)[C@H]6O)[C@H](O)C[C@]5(C)[C@H]4CC[C@]3(C)[C@H]1[C@@H]2C,/,0%,-27%,/,32µM*
COc1cc2c(c(OC)c1OC)-c1ccc(O)c(=O)cc1[C@@H](NC(C)=O)CC2,3%,/,-20%,0%[9.22 µM],-10%
c1ccc(/N=C2\N=C(Nc3ccccn3)c3ccccc32)nc1,-2%,0%[57.5 µM],-28%,13µM*,?
O=C1C2CC=CCC2C(=O)N1SC(Cl)(Cl)Cl (stereo not drawn),/,0%,-29%,/,16µM*
Cc1cccc(CN2C(=O)CN=C(c3ccccc3Cl)c3cc(Cl)ccc32)c1,/,/,-1%[10.9 µM],/,/
Cc1cccc(N2CCc3c2nc2ccccc2c3N)c1,-3%,3%[57.5 µM],-3%,1%,25µM*!
CC(C)(C)C(=O)C1C(=O)c2ccccc2C1=O,/,16µM*,0%,/,11%
Cn1nc(-c2ccc(OCC(=O)N3CCN(Cc4ccccc4)CC3)cc2)c2ccccc2c1=O,10%,1%,-25%,0%,32µM*
